The campaign covered roughly 48,000 compounds. About 13,000 (27%) showed an effect of 50% or more. The list shows a part of the results.
The molecules below were run on Wolbachia pipientis (assay: Anti-Wolbachia Cell-Based Screen). Settings: 5 µM.
Type: functional
Design: scale not given: in the data most compounds retested in dose-response had high values

SMILES	Percent Effect
O=C(O)C(F)(F)F.O=C(O)CCC(=O)N1CCN(CC2CC2)c2ncccc2C1	-20.91%
Cc1n[nH]c(C)c1C1CCCN1C(=O)NCC(=O)NC(C)(C)C (configuration not stated)	-8.161%
CN1CCCC1c1ccnc(-c2ccccc2)n1 (configuration not stated)	129.7%
Cc1nc(C)n(CC2CCCN(c3ncnc4ccsc34)C2)n1 (configuration not stated)	-4.048%
CC(C)C(C)N(C(=O)c1cc2c([nH]c1=O)CCCC2=O)C1CC1 (configuration not stated)	-5.669%
Cc1nc(CN2CCC(CNC(=O)CCC3CCCC3)CC2)oc1C	-6.137%
CCc1nc2n(n1)CC(NCc1nc(C)c(C)o1)CC2 (configuration not stated)	-17.82%
Fc1cccc(Oc2ccc(CNCC3CNc4ccnn4C3)cn2)c1 (configuration not stated)	5.815%
Cc1cn2nc(N3CCCC3C(=O)N3CCN(C)CC3)sc2n1 (configuration not stated)	-72.4%
CCOC(=O)c1cc2c(=O)[nH]c(=O)n(CCc3ccccc3)c2nc1C	-3.034%
O=C(O)C(F)(F)F.O=C(O)C(F)(F)F.c1ccc(COC[C@H]2CC[C@H]3[C@H](CCN3c3ncccn3)O2)nc1	-2.736%
COCC(=O)N1CCC2(CC1)NC(=O)[C@H]1CN(C(=O)N(C)C)C[C@H]12	-27.95%
c1ccc(Cn2ccnc2CN2CCOC(Cn3cccn3)C2)cc1 (configuration not stated)	5.197%
CC(=O)c1cccc(CN2CC(Oc3ccccc3C)C2)c1	6.758%
Cc1ccc(C(=O)N2CCc3ccc(=O)n(CCN(C)C)c3CC2)o1.O=C(O)C(F)(F)F	107.1%
CN(c1cccnc1N1CCCC1)S(=O)(=O)c1cccnc1	-4.578%
COc1ccc(CN2CCCCC2CNC(=O)OC(C)(C)C)cc1F (configuration not stated)	23.02%
O=C(NCc1cccnc1)N1CCc2ncnc(C3CC3)c2CC1.O=C(O)C(F)(F)F	-6.522%
O=C1CC2(CCN(CC3CC3)CC2)CN1Cc1cc(F)cc(F)c1	122.7%
CC1CCCCN1C(=O)CCn1cnc2sccc2c1=O (configuration not stated)	-3.502%
O=C(NC[C@@H]1CCCO1)c1ccc(S(=O)(=O)N[C@@H]2CCNC2)cc1	-1.141%
CCOCCCNC(=O)c1cn(CC)nc1C	9.774%

SMILES	Percent Effect
Cc1ccc(NCc2ccccc2C#N)cc1-n1cnnn1	14%
CCc1ccc(C2CCCCCN2C(=O)CNC(=O)C2CC2)o1 (configuration not stated)	-5.222%
CCn1c(C)nnc1CN(C)C1CCN(CCc2ccncc2)C1 (configuration not stated)	1.632%
CCS(=O)(=O)N1CCCn2nnc(CNC(C)=O)c2C1	115.8439%
Cc1cnc(C(=O)N2C[C@H]3CCCC(OCc4cccnc4)[C@H]3C2)cn1 (some centres not stated)	-8.577%
Cc1nc(-c2nc(C(=O)N(C)C)c3ccccn23)cn1C(C)C	84.92%
O=C(O)C(F)(F)F.c1cc(CN2CCCn3cnc(COCC4CC4)c3C2)co1	3.975%
CC(C)c1nc2n(n1)CC(NCc1nnnn1C1CC1)CC2 (configuration not stated)	8.252%
O=C(Cc1ccc(F)cc1Cl)N[C@@H]1CCNC[C@H]1O	6.286%
CCn1cc(CN2CCCN(C(=O)c3sccc3C#N)CC2)cn1	-3.745%
Cc1cc(C)n(CC2CCCCN2CC(=O)Nc2nccs2)n1 (configuration not stated)	-11.15%
Cc1c(CNCC(C)Oc2cccnc2)c2ccccc2n1CC(N)=O (configuration not stated)	60.46%
CC(C)S(=O)(=O)NCC1CCCN(C(=O)c2ccc(Cl)cc2)C1 (configuration not stated)	-24.01%
CC(=O)N[C@@H]1CN(c2nc(C(N)=O)cs2)C[C@H]1c1ccc(C)o1	3.94%
Cn1ncc2c(=O)[nH]c(CN(Cc3ccco3)C3CC3)nc21	87.32%
O=C(CCC(=O)Nc1ccccc1)NCC(=O)c1ccc(F)cc1F	-8.283%
O=C(CCOc1ccccc1F)N1CCC(O)CC1	96.9%
COCCN1C[C@H]2CCN(c3ncccn3)CC[C@H]2S1(=O)=O	-6.135%
Cc1ncc(-c2ccnc(N3CCCCC3)n2)c(=O)[nH]1	2.763%
O=C(c1noc2c1CCCC2)N1CCCC(c2nccs2)C1 (configuration not stated)	6.202%
Cn1cccc1CCC(=O)N1CCC2(CC1)c1ccccc1CC2O (configuration not stated)	8.573%
Cn1cnc2c1CCN(c1ccnc(-c3ccccc3)n1)C2	-10.53%

SMILES	Percent Effect
O=C1CN(c2ccc(CNC(=O)NCc3ccoc3)cc2)CCN1	94.29%
CC(C#N)CN(C)Cc1cc(Cl)cc2cccnc12 (configuration not stated)	-4.416%
Cn1nnnc1SCCNC1CCN(c2ccc3c(c2)OCO3)CC1	-18.49%
Cc1nn(C)cc1-c1ccnc(N(C)Cc2cccs2)n1	-35.4%
CNC(=O)C(C)S(=O)(=O)Cc1csc(-c2cccs2)n1 (configuration not stated)	-15.96%
CCC(CO)NC(=O)Nc1ccc(OCC(F)(F)F)c(C)c1 (configuration not stated)	-12.14%
CC(C)Cc1cc(C(=O)N2CC(OCc3ccccc3F)C2)n(C)n1	4.315%
COCC(=O)N1CCc2ccc(=O)n(CC3CC3)c2CC1	104.1%
CC(c1cc(O)nc(NC2CCCC2)n1)n1ncc2ccccc2c1=O (configuration not stated)	143.5%
COCC(Nc1ncnc2sc(C(=O)O)c(C)c12)c1ccnn1C (configuration not stated)	6.074%
Cc1nc(C)c(CC(=O)N2C[C@@H](C(=O)O)[C@H](c3ccccc3C)C2)s1	-4.112%
Cc1ccc(CS(=O)(=O)N2CC[C@H]3[C@H]2CCN3C)cc1	6.881%
CCOCc1nnc(NCc2cccc(C)c2)o1	-20.23%
Cc1cccc(SC2CCN(C(=O)CCCS(N)(=O)=O)CC2)c1	79.05%
Cc1nc(COc2ccc(OC(C)C(N)=O)cc2)oc1C (configuration not stated)	1.86%
CCSCCNC(=O)c1cnc(-c2ccccc2)nc1O	-4.027%
CCc1cc(N2CCN(c3ccc(Cl)cn3)CC2)n2nccc2n1	4.069%
CCN1CCCC(c2c(-c3ccccc3)ncn2CC(N)=O)C1 (configuration not stated)	0.7504%
CCn1nc(C)c(NC(=O)c2cc(NC(=O)C3CC3)n(C)n2)c1C	-7.543%
Cc1cc(C)n(CC2CCCCN2Cc2cscn2)n1 (configuration not stated)	2.934%
Cc1noc(CNc2c(N3CCCC3)cccc2N2CCCC2)n1	12%
CC(C)NC(=O)c1cc(-c2ccc(S(C)(=O)=O)cc2)c2cnn(C)c2n1	110.4%

SMILES	Percent Effect
CCc1ccc2nc(NCCCN(CCO)CCO)cc(C)c2c1	14.19%
Cc1ccsc1C(=O)N1CCCN(Cc2cscn2)CC1	92.98%
O=C(O)c1cc(S(=O)(=O)Nc2cnn(C3CCOCC3)c2)ccc1F	126.6%
CC(C)(C)CN1CCCC2(CCN(C(=O)c3cn[nH]c3)C2)C1 (configuration not stated)	-0.3441%
Cc1ccc2nc(C)cc(C(=O)NCc3csc(N(C)C)n3)c2c1	-3.48%
CC(C)c1cccc(N2CCCC3(CCC(=O)N(C4CC4)C3)C2)n1 (configuration not stated)	105.3%
COc1ccc(-c2ccnc3nc(N4CCCC4)[nH]c(=O)c23)cc1OC	143.1%
CCn1cc2c(n1)C(COCC1CC1)CN(C(=O)c1cnoc1C)C2 (configuration not stated)	-6.391%
N#Cc1cccnc1N[C@@H]1c2ccccc2C[C@@H]1O	4.876%
Cn1cc(C(=O)N2CCN(c3ccc(F)cc3)CC2)ccc1=O	27.16%
CN(C)CC(=O)N1C[C@@H](Oc2ccccn2)[C@H]2OCCC[C@H]21	-36.21%
Cc1cc(C2CCC2)nc(N(C)Cc2cnccn2)n1	-5.292%
Cc1cc(N(C)C)nc(C2COCCN2Cc2nccn2C)n1 (configuration not stated)	106.8%
CN(C)C(=O)Cn1c2c(ccc1=O)CCN(Cc1cnn(C)c1)CC2.O=C(O)C(F)(F)F	120.2%
Cc1nc2cc(=O)[nH]n2c(C)c1CNC(=O)C(C)Cc1ccccc1 (configuration not stated)	-3.98%
COc1ccc(C(=O)NCC(c2cccn2C)N2CCN(C)CC2)cc1 (configuration not stated)	104.9%
N#Cc1cccnc1NCCNC(=O)N1CCCSCC1	-6.239%
CCOCC1COCCC12CCN(C(=O)C1=CCCC1)CC2 (configuration not stated)	-18.23%
CCOc1ccnc(N2CCN(C(=O)c3cccnc3O)CC2)n1	-0.2095%
c1nc2c(c(N3CCOC(Cn4cncn4)C3)n1)CCC2 (configuration not stated)	-6.426%
CC(C)N1CCC(CC(=O)NC(C(=O)O)c2cccc(F)c2)CC1 (configuration not stated)	-7.789%
Cc1n[nH]c(C)c1CC(=O)N1CC[C@@](C)(O)[C@H](Oc2ccccc2)C1	132.6%

SMILES	Percent Effect
CN(C)C(=O)NCc1ncn2c1CN(Cc1ccco1)CCC2.O=C(O)C(F)(F)F	-2.342%
Cc1nccn1CCC1CCCCN1Cc1ccc(O)cc1Cl (configuration not stated)	-13.87%
O=C1Nc2ccccc2CNC12CCN(CC1CCNC1)CC2 (configuration not stated)	113.7%
Cc1ncc(S(=O)(=O)N(CC(C)C)c2cccc(O)c2)s1	-3.046%
CCCC1(CO)CCCN(C(=O)CNC(C)=O)C1 (configuration not stated)	72.22%
Cc1ccc2c(c1)CN(C(=O)c1cnc(C)cn1)C(CN(C)C)CO2.Cl (configuration not stated)	102.7%
CC(=O)NCC(=O)N1CCc2nc(C)nc(C)c2CC1	-10.4%
CN1CC(Oc2ccccc2)=NC(SCC(=O)c2ccccc2)=N1	31.32%
CCC(CO)N(Cc1cccs1)C(=O)Cc1ccc(O)cc1 (configuration not stated)	12.13%
Cc1cc2c(C)cc(O)cc2c(=O)o1	-3.203%
CCN(Cc1cnn(CC)c1)C(=O)CN1C(=O)CCc2ccccc21	-11.46%
CN(C)C(=O)Cn1c2c(ccc1=O)CC(NCc1ccoc1)CC2.O=C(O)C(F)(F)F (configuration not stated)	-9.512%
O=C(NCCN1CCOCC1)c1ccc(-c2ccccc2)[nH]c1=O	-12.34%
CC(=O)Nc1ccsc1C(=O)N1CC[C@@H]2CC[C@H](C1)N2C	-9.655%
CC(C)Cn1cnnc1C1CCCN1C(=O)c1ccc(F)cc1F (configuration not stated)	-3.293%
O=C(C1=CCCC1)N1C[C@@H]2COC[C@]2(COc2ncccc2F)C1.O=C(O)C(F)(F)F	91.91%
O=C1CCC2(CCOC2)CN1Cc1ccc2nsnc2c1 (configuration not stated)	-12.42%
CC(NC(=O)COc1ccc(F)cc1)c1nnc2n1CCCCC2 (configuration not stated)	-2.87%
CCCC(=O)N1Cc2ccccc2CC2(CCN(C)C2)C1 (configuration not stated)	117.7%

Reference: ChEMBL document CHEMBL3988442, “University of Dundee, Small-Polar-MMV Screening Library” (2021)
